This note sets out measurements from PubChem BioAssay (NCI).

Structures are written as SMILES. “And” between values parts separate entries of the source, which are not always exact repeats. Equal values may be shown once. The panel holds about 83,000 compounds, 20% with a hit somewhere; the sample as a whole holds those more often.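 Compound tested at a single concentration for 48 hours in 96-well plates; a percent growth value below 10 was scored as active.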 The source holds several records for some structures; these can differ, active in one and inactive in another. The source made the active and inactive calls. *1 amine or outer side, *2 acyl side, *3 side chain or, on linkers, in order; H or OH if unused. Where a SMILES comes first, the peptide text is derived from it. Bridges are numbered along the chain shown (N, C = ends). Roman numbers before positions name the chains, in order. [ ]: non-standard residue; d: D form. Actinocin(1to9) = Cc1c2oc3c(C)ccc(C(=O)[*:2])c3nc-2c(C(=O)[*:1])c(N)c1=O; NMeV = CN[CH](C(=O)O)C(C)C; Sar = CNCC(=O)O

One assay deals with PC-3 prostate. Put plainly: NCI-60 one-dose screen, 48 h (100 = growth as untreated, 0 = no growth, -100 = all killed). As to conditions: 10 µM unless noted.
Take `C/C(=N\NC(=S)N1CC2CCC(CC2)C1)c1ccccn1`: the growth was -4.47% (active).
For `O=C(Nc1cccc(C(F)(F)F)c1)Oc1ccc(Cl)c2cccnc12`, the growth was -40.1% (active).
The same measure, in the same setting: next, `CC(=O)c1c(O)c(C)c(O)c2c1OC1=CC(=O)C(C(C)=O)C(=O)C12C` (centres undefined): 45.3% (inactive); `N=C(N)Sc1cccc[n+]1[O-]`: 38.1% (inactive).
The same measure, in the same setting: next, `Cc1oc2c(C)c3oc(=O)cc(C)c3cc2c1CCl`: 91% (inactive); `CCC(C)C1NC(=O)C(NC(=O)c2c3nc4c(C(=O)NC5C(=O)NC(C(C)CC)C(=O)N6CCCC6C(=O)N(C)CC(=O)N(C)C(C(C)C)C(=O)OC5C)ccc(C)c4oc-3c(C)c(=O)c2N)C(C)OC(=O)C(C(C)C)N(C)C(=O)CN(C)C(=O)C2CCCN2C1=O` (centres undefined) (I: TIP[Sar][NMeV] / II: TIP[Sar][NMeV]; ester I:1-I:C, II:1-II:C; linker I:N-II:N via Actinocin(1to9); configuration not given here): -3.84% (active).
On to `COc1ccc(NC(=O)/C(=C/N2C(=O)/C(=C/c3ccc(OC)c(OC)c3)NC2=S)C(C)=O)cc1`, for which the growth was 62.4% (inactive).
Regarding `O=C1C=CC(=O)c2c(O)c(CO)c(CO)c(O)c21`, the growth was 25.6% (inactive).
As for `CCCCCCCCCCCC1=NCCCN1CCCC`, the growth is 89.1% (inactive).
As for `CN(C)c1ccc(C(C#N)(c2ccccc2)c2ccc(N(C)C)cc2)cc1`, the growth was 69.4% (inactive).
Same read-out and setting: next, `O=C(Nc1ccc(Cl)c(Cl)c1)OCc1ccco1`: 54.1% (inactive); `O=C1/C(=C/c2ccccc2)CCC/C1=C\c1ccccc1`: 88.9% (inactive).
Turning to `N#Cc1c2ccccc2nc2ccccc12`, the growth is 91% (inactive).
As for `CCOC(=O)C1(C)CCCC1N` (centres undefined), the growth was 104% (inactive).
As to `Cc1cc(=O)oc2cc(O)cc(O)c12`, the growth is 100% (inactive).
Turning to `NNc1cccc([N+](=O)[O-])c1`, the growth is 86.4% (inactive).
In the case of `N#CCc1cccc2ccccc12`, the growth was 90.9% (inactive).
As to `CC1(C)N=c2cc3c(cc2N1c1ccc(Cl)cc1)=Nc1ccccc1N3c1ccc(Cl)cc1`, the growth was 7.55% (active).
Turning to `Oc1ccc2ccccc2c1N=Nc1nccs1`, the growth was 35.4% (inactive).
`NC(=S)N/N=C\c1nccc2c(N)cccc12`: the growth is 46.6% (inactive).
Take `COC(=O)C(=[N+]=[N-])C(=O)c1ccc([N+](=O)[O-])o1`: the growth was 74% (inactive).
Turning to `OC(c1cc(-c2ccc(C(F)(F)F)cc2)nc(C(F)(F)F)c1)C1CCCCN1` (centres undefined), the growth was -29.2% (active) and -43.2% (active) and 17% (inactive).
Take `O=C1Nc2ccc(Br)cc2C1=O`: the growth was 92.8% (inactive).
For the molecule `C/C=C/c1cc2c(c(=O)o1)C(=O)[C@@H](O)[C@H](C)O2`, the growth was 11.3% (inactive).
With `Nc1cccc2cccc([N+](=O)[O-])c12`, the growth is 103% (inactive).
As to `COc1cccc2c1C(=O)c1c(O)c3c(c(O)c1C2=O)C[C@@](O)(C(=O)CO)C[C@@H]3OC1CC(OC(C)=O)C(OC(C)=O)C(C)O1` (some centres undefined), the growth was 5.51% (active).
Take `CCOC(=O)C1=C(C(=O)c2ccccc2)C(c2cccc([N+](=O)[O-])c2)C(C(=O)c2ccccc2)=C(C(=O)OCC)N1`: the growth is 86% (inactive).
Turning to `N#C/C(=N\Nc1ccc(Cl)cc1)C(=O)C1CC1`, the growth was 54.3% (inactive).
On to `Cc1cc(N/N=C/c2ccccn2)nc2ccccc12`, for which the growth was 28.3% (inactive).
Turning to `O=C1C(=O)c2cccnc2-c2ncccc21`, the growth is -24.5% (active).
Turning to `CC(CSc1n[nH]c(=S)s1)c1ccccc1` (centres undefined), the growth is 102% (inactive).
On to `CC/C(=C(/CC)c1ccc(O)cc1)c1ccc(O)cc1`, for which the growth is 75.4% (inactive).
Still for that read-out and setting: under `CCOC(=O)C1=NN(c2ccccc2)C(=O)/C1=C\N1C(=O)/C(=C/c2cccc(O)c2)SC1=S` stands 88% (inactive).

The next assay has as its system SK-MEL-5 melanoma. The description is as above. Conditions: 10 µM unless noted.
Turning to `O=C(Nc1cccc(C(F)(F)F)c1)Oc1ccc(Cl)c2cccnc12`, the growth is 34% (inactive).
With `CC(=O)c1c(O)c(C)c(O)c2c1OC1=CC(=O)C(C(C)=O)C(=O)C12C` (centres undefined), the growth is 90.9% (inactive).
As to `N=C(N)Sc1cccc[n+]1[O-]`, the growth is 56.2% (inactive).
As to `COc1ccc(NC(=O)/C(=C/N2C(=O)/C(=C/c3ccc(OC)c(OC)c3)NC2=S)C(C)=O)cc1`, the growth is 68.9% (inactive).
`O=C1C=CC(=O)c2c(O)c(CO)c(CO)c(O)c21`: the growth was 73.8% (inactive).
On to `CCCCCCCCCCCC1=NCCCN1CCCC`, for which the growth was 95.8% (inactive).
Turning to `CN(C)c1ccc(C(C#N)(c2ccccc2)c2ccc(N(C)C)cc2)cc1`, the growth is 81.6% (inactive).
As to `N#Cc1c2ccccc2nc2ccccc12`, the growth was 94.8% (inactive).
Take `CCOC(=O)C1(C)CCCC1N` (centres undefined): the growth is 98% (inactive).
In the case of `Cc1cc(=O)oc2cc(O)cc(O)c12`, the growth was 99.5% (inactive).
Turning to `NNc1cccc([N+](=O)[O-])c1`, the growth was 109% (inactive).
For `N#CCc1cccc2ccccc12`, the growth is 104% (inactive).
Consider `CC1(C)N=c2cc3c(cc2N1c1ccc(Cl)cc1)=Nc1ccccc1N3c1ccc(Cl)cc1`, for which the growth is 37.8% (inactive).
Consider `NC(=S)N/N=C\c1nccc2c(N)cccc12`, for which the growth is 10.8% (inactive).
On to `O=C1Nc2ccc(Br)cc2C1=O`, for which the growth was 101% (inactive).
In the case of `C/C=C/c1cc2c(c(=O)o1)C(=O)[C@@H](O)[C@H](C)O2`, the growth was 95.2% (inactive).
Consider `Nc1cccc2cccc([N+](=O)[O-])c12`, for which the growth is 111% (inactive).
`COc1cccc2c1C(=O)c1c(O)c3c(c(O)c1C2=O)C[C@@](O)(C(=O)CO)C[C@@H]3OC1CC(OC(C)=O)C(OC(C)=O)C(C)O1` (some centres undefined): the growth was -100% (active).
The same measure, in the same setting: under `O=C1C=CC(=O)N1c1ccccc1` stands 106% (inactive); under `CCOC(=O)C1=C(C(=O)c2ccccc2)C(c2cccc([N+](=O)[O-])c2)C(C(=O)c2ccccc2)=C(C(=O)OCC)N1`, 95.9% (inactive); under `N#C/C(=N\Nc1ccc(Cl)cc1)C(=O)C1CC1`, 0.976% (active).
With `Cc1cc(N/N=C/c2ccccn2)nc2ccccc12`, the growth was -43.7% (active).
Consider `O=C1C(=O)c2cccnc2-c2ncccc21`, for which the growth is -100% (active).
For `CC(CSc1n[nH]c(=S)s1)c1ccccc1` (centres undefined), the growth was 103% (inactive).
`CC/C(=C(/CC)c1ccc(O)cc1)c1ccc(O)cc1`: the growth is 21.4% (inactive).
Consider `CCOC(=O)C1=NN(c2ccccc2)C(=O)/C1=C\N1C(=O)/C(=C/c2cccc(O)c2)SC1=S`, for which the growth was 95% (inactive).
